Assay in all cases: growth (OD600 after 10 h); higher = more growth (less inhibition)
Assay [1] concerns E. coli TESEC Alr+ wild-type control. The settings on record: compound 0.1 mM; raw OD600 reference: median of DMSO wells 0.241, cell-free background 0.041. As for the experimental part:
(§1)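 TESEC Mtb Alr E. coli, or the Alr+ wild-type control, in 384-well plates with Prestwick library compounds at 0.1 mM and 1% DMSO, across arabinose induction levels of 1E3 to 1E7 nM. Growth is read as OD600 after 10 h at 37 °C in triplicate biological replicates.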

The subject of assay [2] is E. coli TESEC Mtb Alr. The settings on record: compound 0.1 mM. On the procedure: as §1
Another assay has as its system E. coli TESEC Mtb Asd. The settings on record: compound 0.1 mM. On the procedure:
(§2)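 TESEC E. coli strains in which the native enzyme is deleted and replaced by arabinose-inducible Mtb Asd, DapB, CysH or TrpD, each grown in its selective medium. Strains were screened against the Prestwick library at 0.1 mM and 1% DMSO in 384-well format at low and high arabinose induction. Growth is read as OD600 after 10 h in triplicate.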

The test system of the next assay is E. coli TESEC Mtb DapB. The following applies: compound 0.1 mM. As for the experimental part: as §2
Assay [3] has as its system E. coli TESEC Alr+ wild-type control. The settings on record: compound 0.1 mM; raw OD600 reference: median of DMSO wells 0.49, cell-free background 0.052. As for the experimental part: (§3)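 TESEC Mtb Alr E. coli (ΔaraC ΔtolC ΔentC Δalr ΔdadX, arabinose-inducible Mtb Alr) or the Alr+ wild-type control strain, grown in defined M9-fructose medium without D-alanine in 96-well plates with Prestwick library compounds at 0.1 mM and 1% DMSO. Low Alr induction is 0.1 µM arabinose and high induction is 10 mM arabinose.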

Assay [4] concerns E. coli TESEC Mtb Alr. The settings on record: compound 0.1 mM. On the procedure: as §3
This is another data set of the same source.

Where [5] appears, read: arabinose 1000 nM, raw OD600 reference: median of DMSO wells 0.294, cell-free background 0.041.
Setting [6] is: arabinose 10000 nM, raw OD600 reference: median of DMSO wells 0.264, cell-free background 0.041.
[7] abbreviates: arabinose 100000 nM, raw OD600 reference: median of DMSO wells 0.201, cell-free background 0.041.
Setting [8] is: arabinose 1000000 nM, raw OD600 reference: median of DMSO wells 0.193, cell-free background 0.041.
Where [9] appears, read: arabinose 10000000 nM, raw OD600 reference: median of DMSO wells 0.146, cell-free background 0.041.
The mark [10] stands for this setting: arabinose induction (level): High, raw OD600 reference: median of DMSO wells 0.331, cell-free background 0.041.
Setting [11] is: arabinose induction (level): Low, raw OD600 reference: median of DMSO wells 0.417, cell-free background 0.041.
Where [12] appears, read: arabinose induction (level): High, raw OD600 reference: median of DMSO wells […], cell-free background 0.041.
Where [13] appears, read: arabinose induction (level): Low, raw OD600 reference: median of DMSO wells 0.227, cell-free background 0.041.
Setting [14] is: arabinose 100 nM, raw OD600 reference: median of DMSO wells 0.413, cell-free background 0.052.
Where [15] appears, read: arabinose 10000000 nM, raw OD600 reference: median of DMSO wells […], cell-free background 0.052.

Counter-ions that a name gives are not always drawn. ± gives the standard deviation of the averaged measurements.

Consider four molecules from the supplement of paper PMC9262897, “Low-cost anti-mycobacterial drug discovery using engineered E. coli” (Nature Communications, 2022).

Turning to `NS(=O)(=O)c1cc2c(cc1C(F)(F)F)NC(Cc1ccccc1)NS2(=O)=O` (configuration not stated) [Bendroflumethiazide], the growth in assay [1] worked out at 0.233 ± 0.0098; with E. coli TESEC Mtb Alr [2] (setting [5]), 0.301 ± 0.0067; in the assay with E. coli TESEC Mtb Alr [2] (setting [6]), 0.261 ± 0.0081; in the assay on E. coli TESEC Mtb Alr [2] (setting [7]) it was 0.219 ± 0.015; with E. coli TESEC Mtb Alr [2] (setting [8]), 0.162 ± 0.005; with E. coli TESEC Mtb Alr [2] (setting [9]), 0.154 ± 0.0047. The growth came to 0.459 ± 0.046 in the assay on E. coli TESEC Mtb Asd (setting [10]); 0.451 ± 0.035 with E. coli TESEC Mtb Asd (setting [11]); 0.217 ± 0.017 with E. coli TESEC Mtb DapB (setting [12]); 0.268 ± 0.0034 in the assay on E. coli TESEC Mtb DapB (setting [13]); 0.487 ± 0.035 in assay [3]; 0.403 ± 0.012 in the assay on E. coli TESEC Mtb Alr [4] (setting [14]). The same molecule registered a growth in the assay with E. coli TESEC Mtb Alr [4] (setting [15]) of 0.298 ± 0.016.

For `CN(C/C=C/c1ccccc1)Cc1cccc2ccccc12` [Naftifine hydrochloride], the growth in assay [1] is 0.0432 ± 0.0006; in the assay with E. coli TESEC Mtb Alr [2] (setting [5]), 0.0444 ± 0.001; in the assay on E. coli TESEC Mtb Alr [2] (setting [6]), 0.04317 ± 0.00021; with E. coli TESEC Mtb Alr [2] (setting [7]), 0.045 ± 0.0005; with E. coli TESEC Mtb Alr [2] (setting [8]) it was 0.0437 ± 0.0015; in the assay on E. coli TESEC Mtb Alr [2] (setting [9]), 0.0527 ± 0.00066. The growth is 0.269 ± 0.035 in the assay with E. coli TESEC Mtb Asd (setting [10]); 0.313 ± 0.069 in the assay on E. coli TESEC Mtb Asd (setting [11]); 0.125 ± 0.008 with E. coli TESEC Mtb DapB (setting [12]); 0.133 ± 0.0053 with E. coli TESEC Mtb DapB (setting [13]); 0.374 ± 0.0058 in assay [3]; 0.266 ± 0.14 in the assay on E. coli TESEC Mtb Alr [4] (setting [14]). In addition, in the assay on E. coli TESEC Mtb Alr [4] (setting [15]), the growth came to 0.052 ± 0.0013.

Regarding `O=S(=O)(O)CCS` [Mesna], the growth in assay [1] came to 0.2377 ± 0.0019; in the assay on E. coli TESEC Mtb Alr [2] (setting [5]), 0.282 ± 0.0091; in the assay with E. coli TESEC Mtb Alr [2] (setting [6]) it was 0.28 ± 0.0078; with E. coli TESEC Mtb Alr [2] (setting [7]), 0.193 ± 0.012; with E. coli TESEC Mtb Alr [2] (setting [8]), 0.206 ± 0.016; with E. coli TESEC Mtb Alr [2] (setting [9]), 0.13 ± 0.0052. Moreover, the growth in the assay on E. coli TESEC Mtb Asd (setting [10]) came to 0.341 ± 0.079; in the assay on E. coli TESEC Mtb Asd (setting [11]), 0.371 ± 0.058; in the assay with E. coli TESEC Mtb DapB (setting [12]) it was 0.204 ± 0.009; in the assay with E. coli TESEC Mtb DapB (setting [13]) it was 0.214 ± 0.046; in assay [3], 0.513 ± 0.074; in the assay with E. coli TESEC Mtb Alr [4] (setting [14]), 0.4246 ± 0.0021. The same molecule came in with a growth in the assay with E. coli TESEC Mtb Alr [4] (setting [15]) of 0.337 ± 0.0046.

In the case of `CC=C(C)C(=O)OC1C(OC(C)=O)C2(CO)C(O)CC3(C)C(=CCC4C5(C)CCC(OC6OC(C(=O)O)C(OC7OC(CO)C(O)C(O)C7O)C(O)C6OC6OC(CO)C(O)C(O)C6O)C(C)(CO)C5CCC43C)C2CC1(C)C` (stereo not drawn) [Beta-Escin], the growth was determined as 0.289 ± 0.0075 in assay [1]; 0.333 ± 0.0081 in the assay on E. coli TESEC Mtb Alr [2] (setting [5]); 0.24 ± 0.0056 with E. coli TESEC Mtb Alr [2] (setting [6]); 0.366 ± 0.011 with E. coli TESEC Mtb Alr [2] (setting [7]); 0.151 ± 0.0075 in the assay with E. coli TESEC Mtb Alr [2] (setting [8]); 0.226 ± 0.01 with E. coli TESEC Mtb Alr [2] (setting [9]). For the same molecule, the growth was 0.271 ± 0.026 in the assay on E. coli TESEC Mtb Asd (setting [10]); 0.342 ± 0.048 in the assay on E. coli TESEC Mtb Asd (setting [11]); 0.329 ± 0.018 in the assay with E. coli TESEC Mtb DapB (setting [12]); 0.323 ± 0.0085 in the assay on E. coli TESEC Mtb DapB (setting [13]); 0.438 ± 0.02 in assay [3]; 0.438 ± 0.018 in the assay with E. coli TESEC Mtb Alr [4] (setting [14]). Also, in the assay on E. coli TESEC Mtb Alr [4] (setting [15]), the growth is 0.392 ± 0.011.
